NS1 inh – influenza NS1 inhibition | Potency, µM (highest dose often 46.1 µM) | actives 0.4% (n = 270,000) | AID 2326; calls by dose curve; also: actives are rising curves; nearly all actives have a fitted effect of over 50% in size
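In this qHTS, NS1 from influenza A is expressed in budding yeast, where it slows growth. Cells are switched from glucose to 2% galactose medium (pH 6.0, -URA), treated with compound, and growth recovery is read at OD600.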
Pf growth 48h – inhibits P. falciparum growth in the first generation, 48 h | P. falciparum luciferase growth in erythrocytes, 48 h | Potency, µM (titrated, usually from 28.7 µM), hits mostly inhibitors | actives 5.9% (n = 310,000)
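Firefly luciferase activity from engineered P. falciparum reports growth; inhibitors lower the luminescent signal. Cultures contained 2% hematocrit erythrocytes at 0.1% final parasitemia.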
Pf growth 96h – P. falciparum growth inhibition at 96 hours; Potency, µM (series often up to 28.7 µM), hits mostly inhibitors; P. falciparum luciferase reporter growth, 96 h; AID 504834; actives 6.9% (n = 320,000)
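96 h incubation, 37 C, 5% CO2, of luciferase-reporter P. falciparum-infected RBCs (2% hematocrit, 0.05% parasitemia final) with test compounds; endpoint luminescence.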
SARS PLP yeast – blocks SARS-CoV papain-like protease in a yeast assay; S. cerevisiae expressing SARS-CoV PLpro, growth rescue; Potency, µM (doses to about 32.9 µM), actives largely listed as activators; actives 0.19% (n = 330,000); AID 485353; calls by dose curve; also: nearly all actives have a fitted effect of over 55% in size
CHX counter – affects cycloheximide protein synthesis inhibition readout, counter-screen. cell reporter, cycloheximide protein synthesis inhibition counterscreen. max response, %. actives 12% (n = 300,000). AID 2314; in the data active = max response mostly above about 13%, no sharp cut-off; inactive = mostly below about 14%; also: read at 38.3 µM for the half of the compounds with a filed dose
Shiga toxin inh – blocks Shiga toxin action in Vero cells. Vero cells, Shiga toxin protein synthesis inhibition reporter. inhibition, % at 38.7 µM. actives 9.2% (n = 290,000). AID 2315; in the data active = inhibition mostly above about 28%, no sharp cut-off; inactive = mostly below about 43%
Hits are given with their value; n = inactive; u = inconclusive; x = no result shown; [ ] = dose if it differs, or a comment. Shown are actives, neighbours in structure and some others; about 21% of the full set was active somewhere. Unless noted, calls follow the shape of the dose curve; as a rule, active = well fitted inhibition curve with a large enough effect; inconclusive = small, poorly fitted or top-dose-only effect, or another doubt; inactive = no such curve, though single readings can be large or run the other way.

SMILES	NS1 inh	Pf growth 48h	Pf growth 96h	SARS PLP yeast	CHX counter	Shiga toxin inh
CC(=O)N1N=C(c2ccco2)CC1c1ccco1 (configuration not stated)	n	n	n	n	n	n
FC(F)(F)c1cc(Cl)c2nc(-c3ccccc3)cn2c1	n	n	n	n	41.4	87.6
O=C(NC1CCCCC1)C(=O)N(Cc1cccnc1)C(C(=O)NCc1ccco1)c1ccccc1 (configuration not stated)	x	n	5.2µM	n	n	n
Cc1ccc(OCc2nnc(SCc3cc(=O)[nH]c4ccccc34)n2-c2ccccc2)cc1	n	u	5.9µM	n	n	n
Cc1ccc(C(=O)N/N=C2/NC(=O)CC(C(=O)Nc3ccccc3)S2)cc1 (configuration not stated)	n	n	u	n	n	n
CCSc1nc2c(c(=O)[nH]1)C(c1ccncc1)C(C(=O)OC(C)C)=C(C)N2 (configuration not stated)	n	u	10µM	n	n	n
Cc1ccccc1OCc1nnc(SCC(=O)Nc2ccc(N3CCOCC3)c(Cl)c2)n1C	n	x	u	n	n	n
O=C(OCc1csc(-c2ccccc2)n1)c1ccc(O)cc1	n	n	n	n	37	116
Cn1c(O)c(C=Nc2ccc(Cc3ccncc3)cc2)c(=O)n(C)c1=O	n	n	x	n	n	n
O=C(CCCOc1ccc(Cl)cc1)Nc1ccc(N2CCOCC2)cc1	n	n	n	n	n	n
COc1cc(Nc2ccccc2Cl)c([N+](=O)[O-])nc1[N+](=O)[O-]	n	x	15µM	n	n	n
CCCc1cc(=O)oc2cc(OCc3ccc(C(=O)O)o3)ccc12	n	n	n	n	n	n
O=C(c1cc(F)ccc1F)N1CCC(N2CCC(C(=O)N3CCCC3)CC2)CC1	n	n	n	n	17	n
c1ccc2[nH]c(-c3cnco3)cc2c1	n	n	n	n	n	x
CCOc1ccc(S(=O)(=O)NC(Cc2c[nH]c3ccccc23)C(=O)O)cc1 (configuration not stated)	n	x	n	n	n	n
C=CCNC(=O)C1CCN(S(=O)(=O)c2cccs2)CC1	n	n	n	n	n	n
O=C(Nc1nc2ccsc2c(=O)s1)c1ccc(F)cc1Cl	n	n	n	n	33	73
C/C=C(/C)C(=O)O[C@@H]1c2c(ccc3ccc(=O)oc23)O[C@@H]1C(C)(C)OC(C)=O	n	n	5.9µM	n	n	n
CCn1c2ccccc2c2cc(NC(=O)N3CCOCC3)ccc21	n	n	n	n	31.8	85.4
COc1ccc(C2C(C#N)=C(N)N(c3sc4c(c3C#N)CCCC4)C3=C2C(=O)CC(C)(C)C3)cc1 (configuration not stated)	n	6.6µM	x	n	n	n
CCCc1cc(N2CCOCC2)n2nc(C)c(-c3ccccc3)c2n1	n	n	n	n	18	n
Cc1ccc(CN(C(=O)COc2ccc(C)c(C)c2)C2CCS(=O)(=O)C2)o1 (configuration not stated)	n	n	u	n	n	n
CCOc1ccc(N(CC(=O)Nc2cccc(C)c2)S(C)(=O)=O)cc1	n	n	u	n	54	86
Cc1cccc(NC(=O)CN2C(=O)N/C(=C/c3ccc(C)o3)C2=O)c1	n	n	n	n	n	n
CC[C@@H]1CC=C[C@H]2[C@H]1C(=O)N(Cc1ccccc1)[C@H]2c1ccc2ccccc2c1	n	13µM	u	n	n	n
SMILES	NS1 inh	Pf growth 48h	Pf growth 96h	SARS PLP yeast	CHX counter	Shiga toxin inh
NS(=O)(=O)c1ccc(CCNC(=O)COC(=O)c2nc(Cl)ccc2Cl)cc1	x	n	n	n	x	x
O=C(NC1CCCCC1)C(c1cccs1)N(C(=O)Cc1c[nH]c2ccccc12)c1ccc(F)cc1 (configuration not stated)	n	n	u	n	n	n
CCc1sc(C(=O)Nc2cccnc2)cc1Br	n	u	n	n	30	47
O=C(Cn1ccc([N+](=O)[O-])n1)NCc1cccnc1	x	n	n[5.75 µM]	n	n	n
Cc1ccc(C(=O)N2CCCCCC2)cc1S(=O)(=O)Nc1ccccc1	n	n	n	n	n	n
O=C(NCCN1CCOCC1)c1cc(-c2ccc(Cl)cc2Cl)on1	n	n	n	n	20	50
O=CNCCCc1nc2ccccc2n1CCc1ccccc1	n	n	n	n	n	n
O=C(CNC(=O)c1ccco1)OCc1c(F)cccc1Cl	n	n	x	n	20	n
Cc1ccc(NC(=O)c2nnn(-c3cccc(C(F)(F)F)c3)c2N)cc1	x	n	12µM	n	n	n
COc1cc2c(cc1OC)CN(S(=O)(=O)c1ccccc1F)CC2	n	n	n	n	n	n
CCOC(=O)Cn1nnnc1CN(Cc1ccc(OC)cc1)Cc1cc2cc(CC)ccc2[nH]c1=O	n	x	u	u	n	n
COc1ccc(C(=O)COC(=O)CN2C(=O)C3C4CCC(C4)C3C2=O)cc1 (configuration not stated)	n	n	n	n	n	n
O=C(Oc1ccc([N+](=O)[O-])cc1)c1cccnc1	n	n	u	u	n	n
COc1ccc(OC)c(Nc2nc(NCCCN(C)C)nc(N)c2[N+](=O)[O-])c1	n	13.1µM	11.7µM	n	n	n
CC(=O)NCC(=O)OCC(=O)Nc1nc(-c2ccccc2)cs1	x	n	n	n	16.3	63.4
COc1ccc(C)cc1NC(=O)CSc1ccc(-c2sc(C)nc2C)nn1	n	12µM	n	n	n	n
CCNc1c(NC(=O)COc2ccc(Cl)cc2)c(=O)oc2ccccc12	n	u	u	n	n	n
CCCc1nnc2c(N(C)S(=O)(=O)c3ccc(C)cc3)nc3ccccc3n12	n	u	13µM	n	n	n
Cc1ccc(-c2nc(-c3ccccn3)no2)cc1[N+](=O)[O-]	n	n	n	n	37	55
CCOC(=O)c1c(N)sc2c1CCN(CCc1ccccc1)C2	n	n	n	n	n	x
CN(Cc1ccco1)C(=O)CSc1nn2c(=O)c(C(C)(C)C)nnc2s1	x	x	x	n	x	x
Cc1cccn2c(=O)c3cc(C(=O)NCC4CCCO4)c(=N)n(CC4CCCO4)c3nc12 (configuration not stated)	n	n	n	n	n	n
Cc1ccc(NC(=O)C2SC(=Nc3ccccc3)C(C(=O)Nc3ccc(Cl)cc3)=C2N)cc1 (configuration not stated)	n	u	u	n	n	n
COc1cc(C)ccc1OCc1cc(C(=O)N(Cc2nccn2C)C(C)C)no1	n	n	u	n	73	87
O=[N+]([O-])c1ccc(N2CCOCC2)cc1SCc1ccco1	n	n	n	n	n	n

High-throughput results deposited in PubChem by National Center for Advancing Translational Sciences (NCATS).
